Screening results: PubChem BioAssay, National Center for Advancing Translational Sciences (NCATS)
Hits are enriched below; roughly 17% of the tested compounds scored in any of these assays.
TDP1 block: TDP1 (human) enzyme inhibition. Q9NUW8. recombinant TDP1, AlphaScreen DNA substrate cleavage. Potency, µM (doses to about 130 µM), for inactives: top-dose activity change, negative = inhibition, hits mostly inhibitors. 0.28% of 350,000 active; note: % is set by controls: 0 for no effect and ±100 for the full control effect; nearly all actives have a fitted effect of over 40% in size
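Here, a 5' biotin and 3' phosphotyrosine-FITC DNA oligonucleotide reports Tdp1 activity: intact substrate bridges AlphaScreen beads, while cleavage leaves a 3' phosphate and drops signal. All incubations at room temperature.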
TDP1 cell noCPT: qHTS for Inhibitors of human tyrosyl-DNA phosphodiesterase 1 (TDP1): qHTS in cells in absence of CPT. DT40 Tdp1-/- hTDP1 cells, no CPT, ATP luminescence, 48 h. Potency, µM (doses to about 46.2 µM), inactives show at the highest dose activity change, negative = growth inhibition, actives largely listed as inhibitors. 15% of 420,000 active. AID 686978, 2013; note: % is set by controls: 0 for no effect and ±100 for the full control effect; nearly all actives have a fitted effect of over 55% in size
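Growth kinetics read by CellTiter-Glo luminescence after ≥48 hr at 37 °C. Cells: DT40 Tdp1-/- stably carrying human TDP1, 400 per well, compound exposure in the absence of CPT (DMSO vehicle).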
ClpP mod: qHTS Assay for Activators of ClpP; ATP-dependent Clp protease proteolytic subunit (Bacillus subtilis (strain 168)), P80244; purified B. subtilis ClpP, FRET peptide cleavage, 20 min; Potency, µM (top dose mostly 57.5 µM), without a hit: at the highest dose activity change, negative = active; 1.9% of 340,000 active; AID 651965, 2013; active = well fitted falling curve with a large enough effect; inconclusive = small, poorly fitted or top-dose-only effect; inactive = no such curve, though single readings can be large or run the other way; note: the source files actives as falling curves though it sought activators and does not explain the sign; nearly all actives have a fitted effect of over 65% in size
Target sequence (P80244 whole entry, looked up): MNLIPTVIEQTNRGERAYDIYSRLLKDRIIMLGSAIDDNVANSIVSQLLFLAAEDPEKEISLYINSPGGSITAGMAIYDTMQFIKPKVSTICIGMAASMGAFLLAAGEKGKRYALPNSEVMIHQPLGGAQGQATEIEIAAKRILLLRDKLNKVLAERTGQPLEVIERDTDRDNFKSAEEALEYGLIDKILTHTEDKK
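Purified B. subtilis ClpP, 10 microg/mL final in Tris/HCl pH8 with KCl, BSA, glycerol and Tween-20, cleaved an Abz/nitrotyrosine-quenched decapeptide. Fluorescence (ex 320, em 430) was read at 0 and 20 min at room temperature. Delta was normalized to 5.8 microM ADEP and DMSO/no-enzyme controls.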
TDP1 cell CPT: growth inhibition of DT40 Tdp1-/-;hTDP1 cells with camptothecin (screen for TDP1 inhibitors); Potency, µM (highest dose often 46.2 µM), for the others: top-dose activity change, negative = growth inhibition, usual class: inhibitors; 12% of 420,000 active; AID 686979; chicken DT40 Tdp1-/-;hTDP1 cells + 20 nM CPT, ATP luminescence, 48 h; note: % is set by controls: 0 for no effect and ±100 for the full control effect; nearly all actives have a fitted effect of over 55% in size
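Chicken DT40 Tdp1-/- cells complemented with human TDP1, 400 cells/well, exposed to compounds plus 20 nM camptothecin for at least 48 h at 37 C; viability read as ATP content by CellTiter-Glo luminescence.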
Numbers without * were called inactive; ? = inconclusive; . = no result shown; ! = not active in a repeat. Unless noted, calls come from the whole dose curve; as a rule, active = well fitted curve in the direction sought with a large enough effect; inconclusive = small, poorly fitted or top-dose-only effect, or another doubt; inactive = no such curve, though single readings can be large; an effect the other way counts as inactive or inconclusive. Potency is the fitted concentration of half-maximal effect.

SMILES | TDP1 block | TDP1 cell noCPT | ClpP mod | TDP1 cell CPT
COc1ccc(C2=Nc3ccccc3N(C(=O)c3ccc(C(F)(F)F)cc3)C2C(=O)Nc2ccc3c(c2)OCCO3)cc1 (centres undefined) | . | -16% | -6% | 7%
CCOc1cc(NC2CS(=O)(=O)CC2O)c(OCC)cc1NC(=O)c1ccccc1 (centres undefined) | -3% | ? | -2% | ?
COc1ccc(C(=O)Oc2ccc(F)cc2C(=O)/C=C/c2ccc(OC)c(OC)c2)cc1 | 8% | 13µM* | 1% | 15µM*
CCCc1cc(=O)oc2cc(OCC(=O)N3CCN(C(=O)C4COc5ccccc5O4)CC3)ccc12 (centres undefined) | 5% | 5.8µM* | 4% | ?
COc1nc2c(C)cccc2cc1-c1noc(-c2ccco2)n1 | 5% | 0.15µM* | ? | -43%
CC1CCN(CC2C(=O)O[C@@H]3C[C@@]4(C)CCC[C@H](C)C4=C[C@H]23)CC(C)(C)C1 (some centres undefined) | . | 18µM* | . | ?
COc1cccc(-c2ccc3c(N)c(C(=O)NCc4ccc(Cl)cc4)sc3n2)c1 | . | ? | -7% | ?
CCOC(=O)N1CCN(C(=O)c2cc(COc3cccc(C(F)(F)F)c3)on2)CC1 | -4% | 16µM* | -3% | ?
CCOC(=O)Nc1cccc(OCC(=O)Nc2ccc(OC)cc2OC)c1 | 5% | 9.2µM* | -2% | ?
N#Cc1ccc(OCC(=O)NNC(=S)NC(=O)C2CC2)cc1 | 2% | 21µM* | -4% | ?
O=C(c1ccc2c(c1)OCO2)C1CCCN(Cc2cccn2-c2cccnc2)C1 (centres undefined) | 7% | 15µM* | 35µM* | 23µM*
Cc1ccc(C)c(N2CCN(C(=O)C3CCCN(S(=O)(=O)c4cccc5nonc45)C3)CC2)c1 (centres undefined) | 8% | 6.5µM* | 1% | 9.2µM*
C=CCN(c1ccccc1)S(=O)(=O)c1cccc(C(=O)NCC2CCCO2)c1 (centres undefined) | 0% | -12% | 28µM* | -29%
CC1(C(=O)NS(=O)(=O)c2ccc(Cl)s2)CCN1C(=O)c1ccc(C2CCCCC2)cc1 (centres undefined) | . | -11% | 0% | -6%
O=C(CNCCc1ccc(F)cc1)Nc1cc(F)ccc1F | . | 3% | 1% | 1%
CCOc1ccc(CCNC(=O)CS(=O)Cc2nc(-c3ccc(OC)c(OC)c3)oc2C)cc1OCC (centres undefined) | 6% | ? | ? | ?
Cc1ccc(C2=CC(c3c(F)cccc3Cl)n3ncnc3N2)cc1C (centres undefined) | 8% | ? | 4% | ?
CC12CCC=CC1C(c1ccoc1)N(Cc1ccccc1)C2=O (centres undefined) | 10% | . | . | .
COc1ccc(C(=O)N2CCN(Cc3ccccc3)CC2)cc1[N+](=O)[O-] | 3% | ? | -1% | -12%
CCOc1cc(C(=S)N2CCOCC2)ccc1OS(=O)(=O)c1ccc(NC(C)=O)cc1 | 1% | 16µM* | -1% | 10µM*
Cc1ccc(S(=O)(=O)N2CCC(C(=O)OCCOc3ccccc3)CC2)cc1C | . | 0.18µM* | -2% | -9%
CCCCCCNC(=O)CCCCCNS(=O)(=O)c1ccc(Br)cc1 | -3% | ? | . | -23%
O=C(Cc1cccc(NC(=O)C2CCCN(C(=O)C3CC3)C2)c1)Nc1cccc(C(=O)N2CCCC2)c1 (centres undefined) | -2% | -4% | -2% | -9%
Cc1ccc(S(=O)(=O)N2[C@H](CC(=O)Oc3ccccc3)OC[C@@H]2C(C)C)cc1 | . | 13µM* | -1% | 13µM*
COC(=O)COc1ccc(-c2ccc(F)cc2)cc1C=O | -9% | ? | . | ?
SMILES | TDP1 block | TDP1 cell noCPT | ClpP mod | TDP1 cell CPT
COc1ccc(CNC(=O)CSc2nnc(C)c3c(C)n(-c4ccccc4)nc23)c(OC)c1 | 11% | ? | -2% | ?
COc1cc(Cn2c3ccc(NC(=O)CCc4ccc(O)cc4)cc3c(=O)n2C)ccc1F | . | 21µM* | 5% | ?
CC(C)(C)[C@H]1CCC(=O)N([C@H](CN=[N+]=[N-])Cc2ccccc2)CC1 | . | 20µM* | 0% | 14µM*
COc1cc(OC)c(C2C=CC(=O)CC2)c(OC)c1 (centres undefined) | . | -24% | 2% | 4%
CC(C)(C)OC(=O)NC(CNCc1ccccc1)Cc1ccccc1 (centres undefined) | -6% | ? | -5% | 13µM*
COC(=O)c1c(NC2=NS(=O)(=O)c3ccccc32)sc2c1CCC(C(C)(C)C)C2 (centres undefined) | . | 15µM* | . | 18µM*
CCCCN1CCC(CCC(=O)c2cc(Cl)c(N)cc2OC)CC1 | 7% | 27µM*! | . | ?
CSc1cccc(NC(=O)C2CCCN2S(=O)(=O)c2ccc(Br)s2)c1 (centres undefined) | 7% | 23µM* | 1% | ?
O=C(CNC(=O)c1cccc(Cl)c1)OC(C(=O)Nc1cc(C(F)(F)F)ccc1Cl)c1ccccc1 (centres undefined) | -1% | . | . | .
CCCn1c(SCC(=O)N2CCN(c3ccccc3)CC2)nc2ccccc2c1=O | 9% | ? | -2% | ?
COc1ccc(C(=O)Nc2nc(CC(=O)NCCc3ccccc3)cs2)cc1 | 2% | ? | -3% | ?
CCc1ccc(NC(=S)N2CCN(c3cccc(C(F)(F)F)c3)CC2)cc1 | 5% | ? | -1% | ?
CCOc1ccc(Cl)cc1-c1cc(C(=O)NCc2cccc(C(F)(F)F)c2)[nH]n1 | . | 13µM* | -19% | 10µM*
COc1cc(/C=C(\C#N)C(=O)Nc2cccc(C(=O)O)c2)ccc1OCc1ccc(C)cc1 | 3% | -22% | 0% | -9%
Cc1cccnc1C(NC(=O)C1CCN(CCCc2ccccc2)CC1)c1ccc(F)cc1 (centres undefined) | . | 23µM* | -1% | ?
CC(=O)c1ccc(NS(=O)(=O)c2cccc(C(=O)Nc3ccccc3C(=O)O)c2)cc1 | . | ? | -9% | -21%
COc1ccc(N2CCN(C(CNS(=O)(=O)c3c(C)cc(C)cc3C)c3ccco3)CC2)cc1 (centres undefined) | 5% | 26µM* | -21% | ?
COc1ccc(NC(=O)CSc2nc3c(oc4ccccc43)c(=O)n2Cc2ccco2)cc1Cl | . | 21µM* | -26% | ?
CC1COC(Cn2c3ccccc3c3ccccc32)O1 (centres undefined) | . | 18µM* | . | ?
C=C(C)C(COc1c2occc2cc2ccc(=O)oc12)OC(C)(C)C(O)COc1c2occc2cc2ccc(=O)oc12 (centres undefined) | 1% | 15µM* | 11% | 13µM*
CCS(=O)(=O)NCC(c1ccco1)N1CCN(c2ccc(OC)cc2)CC1 (centres undefined) | 5% | 17% | -9% | 12%
